Only some compounds are listed: those with a hit (about 3.5% of all), similar ones and a draw of the others.
GPR151 activ = activators of human GPR151, primary screen, cell-based, PathHunter beta-arrestin, luminescence; G-protein coupled receptor 151 (Homo sapiens), Q8TDV0; PathHunter beta-arrestin GPR151 cells; activation, % at 11.2 µM; hit rate 1% among 650,000; in the data active means activation above about 4.9%
Target sequence (Q8TDV0 whole entry, looked up): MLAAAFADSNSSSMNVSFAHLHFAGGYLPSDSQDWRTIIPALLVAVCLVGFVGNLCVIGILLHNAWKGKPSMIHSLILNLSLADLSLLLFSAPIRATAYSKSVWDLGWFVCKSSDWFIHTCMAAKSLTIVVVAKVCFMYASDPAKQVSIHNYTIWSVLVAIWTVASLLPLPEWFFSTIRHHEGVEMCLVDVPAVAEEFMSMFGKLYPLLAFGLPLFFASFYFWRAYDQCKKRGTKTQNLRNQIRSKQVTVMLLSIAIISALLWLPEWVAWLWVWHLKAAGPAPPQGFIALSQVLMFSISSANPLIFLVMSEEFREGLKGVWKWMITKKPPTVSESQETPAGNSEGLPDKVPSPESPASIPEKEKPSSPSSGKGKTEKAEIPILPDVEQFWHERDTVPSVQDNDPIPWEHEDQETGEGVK
FBW7 activator = FBW7 E3 ligase activators, primary screen, biochemical, AlphaScreen, human. AlphaScreen FBW7–phospho-cyclin E peptide binding, activator screen. AID 1259310, 2017. hit rate 0.13% among 650,000. normalized activity (activation), % at 26.1 µM; in the data active means normalized activity above about 1.9%;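 further: purified mutant Fbw7 with reduced substrate affinity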
TEAD-YAP inh = TEAD-YAP interaction inhibition, primary screen, TEAD-YAP interaction inhibitor project, luminescence, HEK-TIYL cells. TEAD-Gal4/YAP UAS-luciferase luminescence. inhibition, % at 9.12 µM. hit rate 1.4% among 640,000. AID 1259422, 2018; in the data active means inhibition above about 32%
MITF inh = MITF inhibitors, primary screen, biochemical, AlphaScreen, human. AlphaScreen MITF homodimerization, bead proximity signal. AID 1259374, 2018. hit rate 0.91% among 650,000. inhibition, % at 2.6 µM; in the data active means inhibition above about 50%
Each line names hits and unclear results; the compound was inactive in the other large screens; ! = not confirmed by another sample.

O=C1NC(=Nc2ccc(O)cc2)S/C1=C\c1ccc(F)cc1	TEAD-YAP inh 32
COc1ccccc1NC(=O)c1ccc(OC(=S)N(C)C)cc1	FBW7 activator 2.3
COc1ccc(C(CC(=O)O)NC(=O)OC(C)(C)C)cc1 (stereo not given)	none
CN(C)S(=O)(=O)c1cccc(NC(=S)Nc2ccccc2C#N)c1	TEAD-YAP inh 87
Cc1cc(C(=O)N2CCC[C@H](Cn3cc(C(=O)N4CCOCC4)nn3)C2)on1	none
COc1ccccc1NC(=O)Cn1cnc2sc(C(=O)N3CCN(c4ccccc4OC)CC3)c(C)c2c1=O	FBW7 activator 2.1
CN(CCc1ccccn1)c1nc2nonc2nc1NCc1ccccc1	none
Cc1nc(C)n(-c2ccc(Nc3ncc4ccc(-c5cnn(C)c5)nc4n3)cc2)n1	TEAD-YAP inh 72
COc1ccc2cc3cc(C(=O)NC4CC4)sc3nc2c1	TEAD-YAP inh 74.2
Oc1ccccc1CNc1ccc(F)cc1	none
OCCOCCN1CCN(Cc2ccc(Br)cc2)CC1	none
Cc1ccc(S(=O)(=O)Nc2ccccc2C(=O)Nc2nccs2)cc1	TEAD-YAP inh 39.0
C#CCOC(=O)CCCC(=O)Nc1ccc([N+](=O)[O-])cc1Cl	none
COC(=O)c1ccc2c(c1)N=C(C)c1cc(C)ccc1S2	none
COc1ccc(-c2cc(C(F)(F)F)n3nc(C(=O)Nc4ccc(C)cc4)cc3n2)cc1	none
CCC(=O)C1=C(c2ccc([N+](=O)[O-])cc2)N(C(=O)CC)n2c(CC)nnc2S1	none
CCOC(=O)N1CCN(S(=O)(=O)c2cc(C(=O)Nc3ccccc3CC)ccc2F)CC1	none
CC(=O)N(Cc1ccc(F)cc1)C1=C(NCCc2ccccc2)C(=O)c2ccccc2C1=O	TEAD-YAP inh 60
Clc1ccc(-n2ncc3c(N4CCOCC4)ncnc32)cc1	TEAD-YAP inh 79.5
O=C(c1cccc(F)c1F)N1CCCCC1	none
CCNc1nc(Nc2cc(OC)c(OC)c(OC)c2)c2ncn(-c3ccccc3)c2n1	TEAD-YAP inh 47
CCOc1ccc(-c2n[nH]c3c2C(c2cc(OC)ccc2OC)NC3=O)cc1 (stereo not given)	TEAD-YAP inh 51.3
CCc1nc2ccc(C(=O)NCc3ccc(F)cc3)cc2nc1CC	none
COc1cc(C(=O)Nc2ccccc2-c2nc3ccccc3s2)cc(OC)c1OC	TEAD-YAP inh 53.1
CCOC(=O)c1csc(NC(=O)Nc2ccc(Cl)cc2)n1	none
COC(=O)c1c(NC(=O)c2ccc([N+](=O)[O-])cc2Cl)sc(C)c1C	none
O=C1C(Cl)=C(Nc2ccccc2O)C(=O)N1c1ccccc1	none
O=C1Oc2ccccc2C(=O)/C1=C/N1CCN(c2ccccn2)CC1	none
c1ccc(-n2cnc3c(Nc4ccc(N5CCOCC5)cc4)nc(Nc4ccc(-n5ccnc5)cc4)nc32)cc1	TEAD-YAP inh 41
COc1ccc(-c2c(C)nn3c(NCc4ccncc4)cc(C)nc23)cc1	FBW7 activator 4.0
CCOc1ccc(C(=O)Oc2ccc(-c3nc4ccc(C)cc4s3)cc2)cc1Br	TEAD-YAP inh 37
CNC(=O)C(=O)Nc1cccc(C(C)=O)c1	none
CC(C)OC(=O)c1cccc(C(=O)Oc2ccc(Cl)cc2Cl)n1	none
NC(=O)COc1ccc(S(=O)(=O)N2CCOCC2)cc1Cl	none
COc1cccc2sc(Nc3nnc(-c4ccccc4Cl)o3)nc12	TEAD-YAP inh 46
O=[N+]([O-])c1cccnc1N/N=C/c1ccccc1O	TEAD-YAP inh 47
CN(C)S(=O)(=O)Nc1ccc(OCc2ccccc2)cc1	FBW7 activator 1.9
O=C(Nc1ccc2c(c1)CN(C(=O)c1csnn1)CC2)c1ccc(C(F)(F)F)cc1	TEAD-YAP inh 33.0
CCc1n[nH]c(=S)n1/N=C/c1ccco1	none
O=C(CC(=O)N/N=C/c1ccc([N+](=O)[O-])cc1)N/N=C/c1ccc([N+](=O)[O-])cc1	none
Cc1ccc(CNc2cc(C)nc(-n3nc(C)cc3C)n2)cc1	TEAD-YAP inh 66.6
O=C1C(Cl)=C(N2CCCCC2)C(=O)C(Cl)=C1/C=C/N1CCCCC1	MITF inh 86
CC(=O)Nc1ccc(S(=O)(=O)N2c3ccc(F)cc3CCC2C)cc1 (stereo not given)	TEAD-YAP inh 46
CC1CCc2cc(F)ccc2N1S(=O)(=O)c1c(N)n(C)c(=O)n(C)c1=O (stereo not given)	none
O=C(NCCC1=CCCCC1)c1cc(N2C(=O)C3C4CCC(C4)C3C2=O)ccc1Cl (stereo not given)	none
FC(F)(F)c1ccc(-c2[nH]ncc2-c2cnccn2)cn1	none
Oc1ccc(-c2nc3cc4sc(-c5ccc(O)cc5)nc4cc3s2)cc1	none
Cc1cc(C(=O)N/N=C/c2ccc(O)c(O)c2O)c2ccccc2n1	MITF inh 82
CC1Cc2ccccc2N1CC(=O)Nc1sc2c(c1C#N)CCC2 (stereo not given)	TEAD-YAP inh 38
COc1ccc(-c2nc(NCCO)c3ncn(-c4ccccc4)c3n2)cc1	TEAD-YAP inh 61.1
CN1CCN(C(=O)c2ccc(-c3nc(NCc4nc5ccccc5[nH]4)c4ncn(-c5ccsc5)c4n3)cc2)CC1	TEAD-YAP inh 59
O=C(O)c1cc(N2C(=O)C3CC=CCC3C2=O)ccc1N1CCOCC1 (stereo not given)	FBW7 activator 2.0
Cc1cnc(Nc2cnccn2)nc1NCCc1ccc(O)cc1	TEAD-YAP inh 36
CCCNc1nc(Nc2ccncn2)nc2nc[nH]c12	TEAD-YAP inh 35.8
Nc1ccc(-c2nc3ncc(Cl)cc3[nH]2)cc1	TEAD-YAP inh 35.4
Cc1ccc(CN2CC(C(=O)Nc3ncc(C)s3)CC2=O)cc1 (stereo not given)	TEAD-YAP inh 44.5
N=C(N)c1ccc(OCCCCCOc2ccc(C(=N)N)cc2)cc1	TEAD-YAP inh 44.2!
COc1ccc(S(=O)(=O)N(CC(=O)O)c2cccc(Cl)c2)cc1	none
COC(=O)C12CC3CC(CC(NC(=O)CN4C(=O)CCC4=O)(C3)C1)C2	none
CCOC(=O)C1=NN(C(=O)Cc2ccccc2)C(O)(C(C)(C)C)C1 (stereo not given)	none
CCN(CC)c1nc(Nc2ccccc2)nc(Nc2cc(OC)c(OC)c(OC)c2)n1	none
FC(F)(F)c1ncn(-c2ccc(Nc3nccc(-c4cncc(N5CCOCC5)c4)n3)cc2)n1	none
CC1CCC(N2CC(=O)N(Cc3ccccc3)C(c3ccc(F)cc3)C2=O)CC1 (stereo not given)	none
Cc1ccc(Nc2nc(N)c3ccccc3n2)cc1Cl	TEAD-YAP inh 35
O=C(Nc1cc(C(F)(F)F)cc(C(F)(F)F)c1)c1ccc([N+](=O)[O-])o1	TEAD-YAP inh 59
CC(C)(C)c1ccc(C2/C(=C(/O)c3ccccc3)C(=O)C(=O)N2Cc2cccnc2)cc1 (stereo not given)	none
C/C(=C\c1ccccc1)CN1CCC(C(=O)N2CCCC2)CC1	none
COc1cc(C2CC(=O)n3nc(-c4cccc(C)c4)nc3S2)cc(OC)c1OC (stereo not given)	none
Cc1ccccc1OCC(=O)NNC(=O)Nc1ccc(Cl)cc1	TEAD-YAP inh 59
CC(C)n1c(Nc2ccc(-n3ccnc3)cc2)nc2c(Nc3ccccc3)ncnc21	TEAD-YAP inh 49.1
